Experimental data published in PubChem BioAssay (EPA / NIEHS).
Some structures have more than one record in an assay (separate samples or runs), and their calls can disagree. The source made the active and inactive calls. The calls were made as follows: active = hit-call score of the fitted dose curve at least 0.9, where 1 is the maximum; inactive = score below 0.9.

read-out: Intercellular Adhesion Molecule 1 (ICAM1), ICAM1 (gene 3383); experiment: BSK_3C_ICAM1: BioMAP Diversity Plus: 3C Assay for Intercellular Adhesion Molecule 1 (ICAM1) Biomarker Activity (AID 2283003); conditions: primary human endothelial cells (HUVEC); actives raise or lower the signal
Method: BSK_3C is a cell-based, multiplexed-readout assay that uses umbilical vein endothelium, a human vascular primary cell, with measurements taken at 24 hours after chemical dosing in a 96-well plate.BSK_3C_ICAM1 is an assay component measured in the BSK_3C assay. It measures ICAM-1 antibody related to regulation of gene expression using ELISA technology.Data from the assay component BSK_3C_ICAM1 was analyzed into 1 assay endpoint. This assay endpoint, BSK_3C_ICAM1, was analyzed with bidirectional fitting relative to DMSO as the negative control and baseline of activity. Using a type of binding reporter, gain or loss-of-signal activity can be used to understand changes in the signaling as they relate to the gene ICAM1. Furthermore, this assay endpoint can be referred to as a primary readout, because this assay has produced multiple assay endpoints where this one serves a signaling function. To generalize the intended target to other relatable targets, this assay endpoint is annotated to the cell adhesion molecules intended target family, where the subfamily is Immunoglobulin CAM.
The levels of cell surface (or secreted, indicated by the prefix "s") biomarker endpoints were measured by ELISA. Overt cytotoxicity to cells in confluent adherent cultures (all systems other than the BT system) was assessed by measuring total protein levels using sulforhodamine B (SRB) staining in parallel cultures at the time of biomarker measurements, indicated as SRB endpoints. For proliferation assays for adherent cell types, individual cell types are cultured at sub-confluence and relative cell numbers quantified by SRB staining at time points optimized for each system (48 h: 3C and CASM3C systems; 72 h: BT and HDF3CGF systems; 96 h: SAg system). SRB was performed by staining cells with 0.1% SRB after fixation with 10% TCA and reading wells at 560 nm.Viability and proliferation of PBMC (T cells) was quantified by Alamar Blue reduction for the SAg and BT systems. For PBMC viability (referred to as PBMC Cytotoxicity within the assay endpoint names), cells were plated (75,000/well in a 96-well plate) and then chemical samples added for 1 h before addition of activators, SEB and TSST-1 (20 ng/mL final concentration each). Cells were incubated for 90 h. Then, Alamar Blue (20 uL/well) (Invitrogen, Cat DAL1100) was added for 6 h, and the plates were read with a fluorescence microplate reader at 546/580 nm (excitation/emission). For PBMC proliferation, cells were plated and activated as above but incubated for only 16 h prior to addition of Alamar Blue. Plates were read after 6 h.

SMILES	outcome	AC50
CO/C=C(/C(=O)OC)c1ccccc1Oc1cc(Oc2ccccc2C#N)ncn1	inactive	32.6 µM (active)
N#CC(CCc1ccc(Cl)cc1)(Cn1cncn1)c1ccccc1 (stereo not given)	inactive	–
CC(Oc1ccc(Cl)cc1Cl)C(=O)O (stereo not given)	inactive	–
OC(c1ccc(Cl)cc1)(c1cncnc1)c1ccccc1Cl (stereo not given)	inactive	–
COP(N)(=O)SC (stereo not given)	inactive	–
COC(=O)c1ccccc1C(=O)OC	inactive	–
CC(C)C1(C)N=C(c2nc3ccccc3cc2C(=O)O)NC1=O (stereo not given)	inactive	–
N#Cc1nn(-c2c(Cl)cc(C(F)(F)F)cc2Cl)c(N)c1S(=O)C(F)(F)F (stereo not given)	inactive	–
COC(=O)C=C(C)OP(=O)(OC)OC	inactive	–
C=CC1(C)OC(=O)N(c2cc(Cl)cc(Cl)c2)C1=O (stereo not given)	inactive	–
CCCN(CCC)c1c([N+](=O)[O-])cc(S(N)(=O)=O)cc1[N+](=O)[O-]	–	41.3 µM (active) [middle of 4 runs]
Cc1cc(Cl)ccc1OCC(=O)O	inactive	–
CCON=C(CC)C1=C(O)CC(c2c(C)cc(C)cc2C)CC1=O (stereo not given)	inactive	–
C=CCC1=C(C)[C@@H](OC(=O)[C@@H]2[C@@H](C=C(C)C)C2(C)C)CC1=O	inactive	–
O=C(O)c1nc(Cl)ccc1Cl	inactive	–
CS/C(C)=N/OC(=O)N(C)SN(C)C(=O)O/N=C(\C)SC	–	31.6 µM (active)
CC1=C(C(=O)Nc2ccccc2)SCCO1	inactive	–
CCCC1COC(Cn2cncn2)(c2ccc(Cl)cc2Cl)O1 (stereo not given)	inactive	–
Fc1ccc(Oc2ccnc3cc(Cl)cc(Cl)c23)cc1	–	29.9 µM (active)
CCCCC(CC)COC(=O)c1ccccc1C(=O)OCC(CC)CCCC (stereo not given)	inactive	–

SMILES	outcome	AC50
CCOP(=S)(OCC)SCn1c(=O)oc2cc(Cl)ccc21	inactive	–
Oc1ccccc1-c1ccccc1	inactive	–
COP(=S)(OC)Oc1nc(Cl)c(Cl)cc1Cl	inactive	–
CNC(=S)S	inactive	–
N#Cc1cc(Br)c(O)c(Br)c1	inactive	–
COc1ccc(C(c2ccc(OC)cc2)C(Cl)(Cl)Cl)cc1	inactive	–
COc1nc(NC(C)C)nc(NC(C)C)n1	inactive	–
O=C(Nc1ccccc1)Nc1ccnc(Cl)c1	inactive	–
CCNc1nc(Cl)nc(NCC)n1	inactive	–
C=CCC1=C(C)C(OC(=O)C2C(C=C(C)C)C2(C)C)CC1=O (stereo not given)	inactive	–
CON(C)C(=O)Nc1ccc(Cl)c(Cl)c1	inactive	–
COc1nc(C)nc(NC(=O)NS(=O)(=O)c2ccccc2CCC(F)(F)F)n1	inactive	–
CCOC(=O)C(Cl)Cc1cc(-n2nc(C)n(C(F)F)c2=O)c(F)cc1Cl (stereo not given)	inactive	–
COC(=O)N(OC)c1ccccc1COc1ccn(-c2ccc(Cl)cc2)n1	inactive	–
CN(C)C(=S)SSC(=S)N(C)C	–	32.1 µM (active)
CCOC(=O)CC(SP(=S)(OC)OC)C(=O)OCC (stereo not given)	inactive	–
Cc1ccc(-c2c(Cl)nc(C#N)n2S(=O)(=O)N(C)C)cc1	inactive	–
COC(=O)C(C)Oc1ccc(Oc2ccc(Cl)cc2Cl)cc1 (stereo not given)	inactive	–
CCc1nn(C)c(C(=O)NCc2ccc(C(C)(C)C)cc2)c1Cl	inactive	–
